# Test results from PubChem BioAssay.
# Active and inactive are the calls of the source.
# Experiments:
# [1] = system: Plasmodium falciparum Sir2 (PF13_0152, Sir2A); assay: pfSir2 binders on small-molecule microarrays, primary screen, biochemical, small-molecule microarray, 635 nm fluorescence (AID 1098); settings: small-molecule microarray binding, fluorescence 635 nm; higher = more signal;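 further: score merges spot fluorescence intensity with its signal-to-noise ratio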
# [2] = small-molecule microarray binders of probe aDKK1, primary screen, biochemical, biotinylated probe, 635/667 nm fluorescence (AID 1099); settings: higher = more signal;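 further: score merges 667nm spot fluorescence with signal to noise across triplicate slides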
# [3] = small-molecule microarray binders of probe aCHRDL2, primary screen, biochemical, biotinylated probe, 635/667 nm fluorescence (AID 1100); settings: higher = more signal
# [4] = splicing luciferase reporter signal modulators, primary screen, spliceosome inhibition project, cell-based, HEK293, splice +/- reporter (AID 1101); settings: luminescence, 24 h, higher = more signal, called active from +8 up or from −8 down;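 further: HEK293 cells carrying a splicing-competent luciferase reporter gene; test concentration not given here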
# [5] = target: Fibroblast growth factor 10 (Homo sapiens) (UniProt O15520); assay: FGF10 binders on small-molecule microarrays, primary screen, biochemical, small-molecule microarray, 635 nm fluorescence (AID 1102); settings: FGF10 binding, fluorescence 635 nm, higher = more signal
# Fibroblast growth factor 10 (Homo sapiens), sequence (O15520 whole entry, looked up): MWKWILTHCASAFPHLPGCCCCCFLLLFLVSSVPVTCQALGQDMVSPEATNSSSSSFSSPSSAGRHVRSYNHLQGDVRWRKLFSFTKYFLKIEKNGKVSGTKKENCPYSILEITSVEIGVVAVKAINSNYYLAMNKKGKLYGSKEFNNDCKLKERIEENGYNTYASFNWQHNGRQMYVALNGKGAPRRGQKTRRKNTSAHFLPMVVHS
# [6] = system: glycogen synthase kinase-3 (GSK3A per assay name; protocol says GSK3B); assay: GSK3 binders on small-molecule microarrays, primary screen, biochemical, small-molecule microarray, 635 nm fluorescence, GSK3A (AID 1103); settings: small-molecule microarray binding, fluorescence 635 nm; higher = more signal; further: the record names both GSK3A and GSK3B
# [7] = target: Epidermal growth factor receptor (Homo sapiens) (UniProt P00533); assay: EGFR binders on small-molecule microarrays, primary screen, biochemical, small-molecule microarray, 635 nm fluorescence (AID 1104); settings: EGFR binding, higher = more signal;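 further: score merges 667 nm emission intensity with spot signal to noise over triplicate slides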
# Epidermal growth factor receptor (Homo sapiens), sequence (P00533 whole entry, looked up): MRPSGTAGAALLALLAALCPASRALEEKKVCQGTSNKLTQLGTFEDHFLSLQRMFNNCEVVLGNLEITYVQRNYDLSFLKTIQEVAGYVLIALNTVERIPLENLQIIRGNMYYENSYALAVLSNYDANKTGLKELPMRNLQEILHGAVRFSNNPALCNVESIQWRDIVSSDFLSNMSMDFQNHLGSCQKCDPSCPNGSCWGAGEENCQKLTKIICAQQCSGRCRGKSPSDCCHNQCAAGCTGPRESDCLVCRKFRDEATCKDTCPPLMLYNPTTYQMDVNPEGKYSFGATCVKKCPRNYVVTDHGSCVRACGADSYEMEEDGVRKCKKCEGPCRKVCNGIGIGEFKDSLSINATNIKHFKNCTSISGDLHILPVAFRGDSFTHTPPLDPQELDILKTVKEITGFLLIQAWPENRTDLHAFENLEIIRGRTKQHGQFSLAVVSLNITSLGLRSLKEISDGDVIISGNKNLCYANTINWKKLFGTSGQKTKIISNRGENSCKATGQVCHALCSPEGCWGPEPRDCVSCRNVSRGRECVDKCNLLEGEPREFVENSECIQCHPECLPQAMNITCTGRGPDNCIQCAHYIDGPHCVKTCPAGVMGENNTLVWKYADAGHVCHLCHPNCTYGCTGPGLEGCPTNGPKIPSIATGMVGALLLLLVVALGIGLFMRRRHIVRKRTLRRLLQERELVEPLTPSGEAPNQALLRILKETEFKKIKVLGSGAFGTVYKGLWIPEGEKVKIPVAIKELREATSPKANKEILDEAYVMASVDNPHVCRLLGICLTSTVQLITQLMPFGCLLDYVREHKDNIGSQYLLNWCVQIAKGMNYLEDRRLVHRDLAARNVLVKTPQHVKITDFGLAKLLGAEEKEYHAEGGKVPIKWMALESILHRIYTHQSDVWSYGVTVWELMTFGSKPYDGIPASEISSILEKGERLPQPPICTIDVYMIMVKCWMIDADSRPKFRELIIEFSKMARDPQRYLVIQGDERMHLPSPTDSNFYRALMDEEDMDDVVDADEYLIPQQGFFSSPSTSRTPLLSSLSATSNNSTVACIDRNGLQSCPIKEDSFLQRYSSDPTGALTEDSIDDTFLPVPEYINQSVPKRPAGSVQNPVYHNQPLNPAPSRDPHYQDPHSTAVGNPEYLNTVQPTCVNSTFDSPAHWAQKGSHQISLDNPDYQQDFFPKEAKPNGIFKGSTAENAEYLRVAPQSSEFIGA
# [8] = target: Follistatin-related protein 3 (Homo sapiens) (UniProt O95633); assay: FSTL3 binders on small-molecule microarrays, primary screen, biochemical, small-molecule microarray, 635 nm fluorescence (AID 1105); settings: FSTL3 binding, higher = more signal;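 further: score merges emission near 667 nm and signal to noise per printed spot across three slides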
# Follistatin-related protein 3 (Homo sapiens), sequence (O95633 whole entry, looked up): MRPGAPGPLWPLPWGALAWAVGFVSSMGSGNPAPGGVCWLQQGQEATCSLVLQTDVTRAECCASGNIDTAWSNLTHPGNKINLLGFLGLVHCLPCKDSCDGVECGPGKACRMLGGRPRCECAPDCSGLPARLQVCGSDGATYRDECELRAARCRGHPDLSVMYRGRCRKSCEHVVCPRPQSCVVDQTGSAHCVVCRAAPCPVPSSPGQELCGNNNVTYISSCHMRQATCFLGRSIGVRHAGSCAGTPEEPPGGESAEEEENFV
# [9] = target: Dickkopf-related protein 1 (Homo sapiens) (UniProt O94907); assay: DKK1 binders on small-molecule microarrays, primary screen, biochemical, small-molecule microarray, 635 nm fluorescence scan (AID 1106); settings: DKK1 binding, higher = more signal;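 further: score merges emission near 667 nm with signal to noise over three replicate slides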
# Dickkopf-related protein 1 (Homo sapiens), sequence (O94907 whole entry, looked up): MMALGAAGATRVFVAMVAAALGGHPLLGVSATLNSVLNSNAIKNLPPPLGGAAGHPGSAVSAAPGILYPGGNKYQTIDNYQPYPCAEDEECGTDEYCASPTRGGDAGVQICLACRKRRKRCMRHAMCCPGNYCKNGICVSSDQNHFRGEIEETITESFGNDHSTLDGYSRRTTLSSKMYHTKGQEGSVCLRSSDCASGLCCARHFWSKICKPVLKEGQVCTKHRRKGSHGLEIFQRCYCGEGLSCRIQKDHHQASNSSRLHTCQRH
# [10] = system: Inhibin beta A chain (activin A); assay: INHBA (activin A) binders on microarrays, primary screen, biochemical, small-molecule microarray, 635 nm fluorescence scan (AID 1107); settings: small-molecule microarray binding, higher = more signal;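 further: mouse activin A protein probed at 4.33 µg/mL on printed slides; score merges bound-protein fluorescence near 667 nm with spot signal-to-noise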
# [11] = system: Human papillomavirus type 1a protein E7 (residues 44-93); assay: HPV1a E7 fragment binders on microarrays, primary screen, biochemical, small-molecule microarray, residues 44-93, 635 nm fluorescence (AID 1108); settings: small-molecule microarray binding, fluorescence 635 nm; higher = more signal;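 further: E7 fragment applied at 1 µg/mL in TBST for 1 h at 4 C; score combines spot fluorescence with its signal to noise ratio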
# [12] = modulators of HCV replicon luciferase signal, primary screen, HCV replication inhibitor project, Huh7 cells, luciferase reporter (AID 1109); settings: 48 h, higher = more signal;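 further: huh7 hepatoma cells harbouring a luciferase neomycin HCV replicon reporter; luciferase luminescence as measure of HCV replicon replication; test concentration not given here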
# [13] = target: Left-right determination factor 2 (Homo sapiens) (UniProt O00292); assay: LEFTY2 binders on small-molecule microarrays, primary screen, biochemical, small-molecule microarray, 635 nm fluorescence scan (AID 1110); settings: LEFTY2 binding, higher = more signal
# Left-right determination factor 2 (Homo sapiens), sequence (O00292 whole entry, looked up): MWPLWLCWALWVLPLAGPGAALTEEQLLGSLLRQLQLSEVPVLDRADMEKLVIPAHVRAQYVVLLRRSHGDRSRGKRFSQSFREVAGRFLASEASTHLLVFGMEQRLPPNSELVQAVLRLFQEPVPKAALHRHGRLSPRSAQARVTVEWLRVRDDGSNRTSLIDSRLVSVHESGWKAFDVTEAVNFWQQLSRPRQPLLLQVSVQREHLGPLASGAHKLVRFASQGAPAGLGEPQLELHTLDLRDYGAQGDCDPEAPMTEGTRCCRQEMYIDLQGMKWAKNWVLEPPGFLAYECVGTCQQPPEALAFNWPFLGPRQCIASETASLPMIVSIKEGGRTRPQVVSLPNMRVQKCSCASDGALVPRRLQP
# [14] = target: Calmodulin-1 (Homo sapiens) (UniProt P0DP23); assay: CALM1 binders on microarrays, EGTA buffer, profiling panel, biochemical, small-molecule microarray, Cy5-labelled CALM1 (AID 1111); settings: Cy5-CALM1 binding fluorescence, higher = more signal;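 further: labelled calmodulin applied in Tris saline Tween buffer holding calcium plus EGTA and DTT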
# [15] = target: Calmodulin-1 (Homo sapiens) (UniProt P0DP23); assay: calcium-bound CALM1 binders on microarrays, profiling panel, artefact control for SMM control-protein annotation, biochemical, small-molecule microarray, Cy5-labelled CALM1, plus calcium (AID 1112); settings: Cy5-CALM1 binding fluorescence, higher = more signal;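 further: score merges spot fluorescence with signal to noise from triplicate slides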
# [16] = small-molecule microarray binders of probe aWnt5a, primary screen, biochemical, biotinylated probe, 635/667 nm fluorescence (AID 1113); settings: higher = more signal;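 further: score merges 667 nm fluorescence intensity with signal-to-noise per printed feature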
# [17] = small-molecule microarray binders of probe aShh, primary screen, biochemical, biotinylated probe, 635/667 nm fluorescence (AID 1114); settings: higher = more signal;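 further: probe is biotin-labelled aShh protein from a stem cell growth factor screen; measures binding of labelled protein to compounds printed on the slide; score merges feature fluorescence at 667 nm with signal-to-noise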
# [18] = small-molecule microarray binders of probe aNog, primary screen, biochemical, biotinylated probe, 635/667 nm fluorescence (AID 1115); settings: higher = more signal;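 further: probe is biotinylated aNog protein used at 0.15 µg/mL for 1 h at 4 C; z-score combines 667 nm fluorescence of each spot with its signal to noise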
# [19] = target: Torsin-1A-interacting protein 1 (Homo sapiens) (UniProt Q5JTV8); assay: LAP1 binders from COS7 cell lysate, primary screen, small-molecule microarray, 635/667 nm fluorescence (AID 1116); settings: COS7-hLAP1 lysate binding, 635 nm fluorescence, higher = more signal
# Torsin-1A-interacting protein 1 (Homo sapiens), sequence (Q5JTV8 whole entry, looked up): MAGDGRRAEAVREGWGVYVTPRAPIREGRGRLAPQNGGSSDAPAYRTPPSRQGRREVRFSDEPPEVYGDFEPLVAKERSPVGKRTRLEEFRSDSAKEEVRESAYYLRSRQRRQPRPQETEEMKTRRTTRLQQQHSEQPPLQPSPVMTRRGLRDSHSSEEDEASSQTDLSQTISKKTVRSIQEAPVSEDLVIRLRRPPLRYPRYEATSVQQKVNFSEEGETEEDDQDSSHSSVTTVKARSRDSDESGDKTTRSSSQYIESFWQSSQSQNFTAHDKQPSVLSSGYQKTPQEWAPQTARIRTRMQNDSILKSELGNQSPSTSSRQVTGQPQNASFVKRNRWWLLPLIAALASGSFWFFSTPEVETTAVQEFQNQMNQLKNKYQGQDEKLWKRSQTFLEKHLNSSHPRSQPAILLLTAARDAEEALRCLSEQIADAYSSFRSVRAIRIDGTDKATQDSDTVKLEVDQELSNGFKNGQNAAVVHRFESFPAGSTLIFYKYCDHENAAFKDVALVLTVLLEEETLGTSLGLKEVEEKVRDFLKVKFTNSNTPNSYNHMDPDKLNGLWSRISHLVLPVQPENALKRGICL
# [20] = target: Alpha-bungarotoxin (Bungarus multicinctus) (UniProt P60615); assay: alpha-bungarotoxin binders on microarray, profiling panel, artefact control for SMM control protein annotation, biochemical, small-molecule microarray, Alexa647 label, 635/667 nm fluorescence (AID 1117); settings: alpha-BTX-A647 binding fluorescence, higher = more signal
# Alpha-bungarotoxin (Bungarus multicinctus), sequence (P60615 whole entry, looked up): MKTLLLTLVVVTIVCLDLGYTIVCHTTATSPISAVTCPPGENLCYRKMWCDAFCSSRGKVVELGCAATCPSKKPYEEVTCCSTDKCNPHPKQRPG
SMILES,composite z-score [1],composite z-score [2],composite z-score [3],z-score [4],composite z-score [5],composite z-score [6],composite z-score [7],composite z-score [8],composite z-score [9],composite z-score [10],composite z-score [11],z-score [12],composite z-score [13],composite z-score [14],composite z-score [15],composite z-score [16],composite z-score [17],composite z-score [18],composite z-score [19],composite z-score [20]
COC(=O)NCC=Cc1nc(CCCO)co1,0.439,-0.414,-0.576,0.566 (inactive),0.534,0.926,0.581,0.887,0.617,0.163,0.722,-0.0343,0.493,-0.368,-0.98,-0.0462,0.0141,-0.137,0.116,-0.498
CCOC(=O)[C@H](CC(C)C)NC(=O)CCC1CC(OC(=O)NCc2cccc3ccccc23)CC2(CCCC(COC(=O)NCCOc3ccccc3)O2)O1 (stereo not given in full),0.951,-0.246,-0.383,-1.87 (inactive),0.658,1.03,0.557,0.887,0.344,0.184,1.32,-0.687,0.518,0.721,-0.143,0.0162,-0.253,-0.311,0.556,0.266
CCOC(=O)[C@H](CC(C)C)NC(=O)CCC1CC(OC(=O)NCCc2ccc(F)cc2)CC2(CCCC(COC(=O)NCCC(C)C)O2)O1 (stereo not given in full),0.264,-0.149,-0.424,-0.695 (inactive),0.18,-0.0508,0.0889,0.27,0.324,0.175,0.48,0.314,0.344,0.586,-0.216,-0.0383,-0.0733,-0.108,-0.0671,1.21
COc1ccc(COC(=O)NN=C2C[C@@H](O)[C@@H](O)[C@@H]3[C@@H]4C(=O)N(C5CCCCC5)C(=O)[C@@H]4CC[C@H]23)cc1,-0.378,1.07,1.47,1.3 (inactive),-0.485,-0.784,-0.575,-0.558,-1.45,0.699,-0.605,-2.37,-0.877,0.979,-0.0278,-0.243,-0.315,0.051,1.03,0.161
COc1ccc(O[C@H]2C=C[C@@H](c3ccccc3)O[C@@H]2CON=C2[C@H]3CCn4c(=O)n(-c5ccccc5)c(=O)n4[C@H]3[C@H](O)[C@@H]3O[C@H]23)cc1,0.393,0.214,-0.224,1.09 (inactive),0.464,0.417,0.318,0.584,0.288,0.338,0.807,-4.67,0.505,0.719,-0.21,-0.0192,-0.0769,-0.0855,0.24,0.974
CSCC[C@@H]1NC(=O)CC=C[C@@H](C)COC(=O)[C@@H](C)COC1=O,-0.0958,-0.417,-0.816,-0.0857 (inactive),-0.0586,0.812,0.0541,-0.149,-0.18,0.705,-2.17,0.371,0.294,-1.31,-1.61,-0.197,-0.366,-0.15,0.574,-2.23
COc1ccc(O[C@H]2C=C[C@@H](c3ccccc3)O[C@@H]2CON=CC[C@@H]2C=C[C@H](OC(C)=O)[C@@H](COC(C)=O)O2)cc1,0.277,-0.229,0.0216,0.731 (inactive),-0.0104,-0.603,0.238,0.128,0.105,0.606,-0.332,-0.821,0.425,-0.169,-0.282,-0.145,-0.221,-0.083,0.28,-0.0924
CC(CCN1CCCc2nc(C)c(C)cc21)=NOC(C)CN1CCCCc2nc(C)c(C)cc21 (stereo not given),1.16,0.0616,-0.271,0.322 (inactive),1.14,1.28,1.2,1.42,1.18,1.43,1.35,-1.66,0.984,0.341,-0.568,0.159,0.689,0.57,0.436,0.714
COC(=O)CC=C[C@@H](C)[C@@H](C=NOC[C@H]1O[C@H](c2ccccc2)C=C[C@@H]1Oc1ccc(OC)cc1)OC,-0.67,-0.242,-0.212,-0.194 (inactive),0.268,-0.393,-0.587,0.173,-0.0407,0.807,-0.585,-1.7,-0.255,-1.15,-1.27,-0.106,-0.243,-0.44,-0.37,-0.262
Cc1cc2c(nc1C)CCCN2CC(O)CN1CCCc2nc(C)c(C)cc21,0.264,0.125,0.258,-0.153 (inactive),0.92,0.388,0.36,0.552,0.536,1.17,0.142,-0.107,0.368,0.239,-0.322,0.308,0.699,0.568,3.26,1.42
CCOC(=O)C1=NO[C@]2(C=C(Br)C3(OCCCO3)[C@H]3O[C@H]32)C1,-0.695,-0.32,-0.274,0.437 (inactive),0.18,-0.512,-0.203,-0.425,-0.123,0.549,-1.53,0.426,0.306,-1.04,-0.175,-0.161,-0.0879,0.341,0.194,0.477
